Experimental data as given in PubChem BioAssay AID602413 (Johns Hopkins Ion Channel Center, 2012).
Hit rate of the full screen: of about 1,200 compounds, about 150 (12%) were called active.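 Rule for the calls: active = ratio at least 3 SD above the weak peptide control, stable starting fluorescence, no direct agonism earlier; inactive = the rest.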 A selection follows.

Biological target: Mas-related G-protein coupled receptor member X1 (Homo sapiens) (UniProt Q96LB2)
Test: MrgX1 positive allosteric modulators, duplicate retest, confirmation, HEK293 cells, Fluo-4 calcium flux (AID 602413);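 note: compound followed by low BAM8-22 agonist challenge near EC20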
Settings: MrgX1-HEK293, Fluo-4 calcium fluorescence, FDSS, at 10 µM; active compounds read high

Chain of Mas-related G-protein coupled receptor member X1 (Homo sapiens) (Q96LB2 whole entry, looked up): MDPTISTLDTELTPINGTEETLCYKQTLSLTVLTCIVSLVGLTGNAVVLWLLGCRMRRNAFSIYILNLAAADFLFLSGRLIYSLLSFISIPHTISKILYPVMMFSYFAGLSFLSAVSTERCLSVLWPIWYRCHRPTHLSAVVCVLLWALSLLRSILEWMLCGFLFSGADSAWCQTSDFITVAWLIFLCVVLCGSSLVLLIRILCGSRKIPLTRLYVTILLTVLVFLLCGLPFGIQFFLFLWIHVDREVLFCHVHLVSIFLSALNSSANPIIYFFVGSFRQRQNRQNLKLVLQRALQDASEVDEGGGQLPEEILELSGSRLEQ

| SMILES | activation (ratio percentage) |
| --- | --- |
| Cc1nc2ccccc2cc1OCc1ccc(F)cc1 | inactive |
| Brc1ccccc1C1Nc2cccc3cccc(c23)N1 | inactive |
| CCOc1ccc(C2=CC(c3ccccc3)n3ncnc3N2)cc1 (centres undefined) | inactive |
| Cc1c(C(=O)N2CCCc3ccccc32)sc2nc(-c3ccccc3)cn12 | inactive |
| Cc1ccc2nc(Nc3ccccc3)cc(C)c2c1 | inactive |
| O=C(Nc1nc2c(F)cc(F)cc2s1)C1COc2ccccc2O1 (centres undefined) | inactive |
| CC(=O)N1c2ccc(S(=O)(=O)N3CCCC(C(=O)Nc4cccc(Cl)c4)C3)cc2CC1C (centres undefined) | inactive |
| COc1ccc(-c2cc(C(F)(F)F)nc(S(C)(=O)=O)n2)cc1OC | inactive |
| O=C(Nc1ccccc1N1CCCCC1)c1ccc2nccnc2c1 | 11.5% (active) |
| COCCNC(=O)C1CCN(S(=O)(=O)c2ccc3c(c2)OCCO3)CC1 | inactive |
| Cc1occc1C(=O)Nc1nnc(-c2ccncc2)s1 | inactive |
| COc1cccc(-c2cnc(OC(C)(C)C)nc2OC(C)(C)C)c1 | inactive |
| O=C1C(Cc2ccc(O)cc2)NC(=S)N1Cc1ccccc1 (centres undefined) | inactive |
| Cc1ccc(N/C(N)=N/c2nc(C(F)(F)F)cc(C(F)(F)F)n2)cc1 | inactive |
| COc1ccc(OC)c(Nc2nc3ccccc3n3cnnc23)c1 | inactive |
| COC(=O)Cn1c(O)c(N=NC(=O)OC)c2ccccc21 | inactive |
| COC(=O)Cc1cc(=O)n(-c2nc3ccccc3s2)[nH]1 | inactive |
| O=C(c1cccc(S(=O)(=O)Nc2ccccc2Cl)c1)N1CCN(C(=O)c2ccco2)CC1 | inactive |
| CC1(C)CC2CC(C)(CN2c2ncnc3ccc(Br)cc23)C1 (centres undefined) | 29.4% (active) |
| COC(=O)c1c(NC(=O)CN(c2ccc(C)c(C)c2)S(C)(=O)=O)sc2c1CCCC2 | inactive |

| SMILES | activation (ratio percentage) |
| --- | --- |
| Cc1cc2ncn(CCCCOc3ccccc3)c2cc1C | inactive |
| CN1/C(=C\C=C2\N=C(c3ccc(F)cc3)OC2=O)C(C)(C)c2ccccc21 | inactive |
| COc1ccc(C(=O)NC(=S)NC2CCCCC2)cc1 | inactive |
| Fc1cccc(Cl)c1COc1ccc(-c2nnco2)cc1 | inactive |
| Nc1ccc(Oc2ccc(Cl)cc2)cc1 | inactive |
| NC(=O)c1c(Nc2nc3c(F)cccc3s2)sc2c1CCCC2 | 15.4% (active) |
| CCC(C)Sc1nc(C)nc2c1c(=O)n(C)c(=O)n2C (centres undefined) | inactive |
| CCOCc1nnc(NC(=O)CCC2CCCCC2)s1 | inactive |
| O=C(Nc1ccccc1N1CCOCC1)c1csc2c1CCCC2 | inactive |
| Nc1cc(OC(=O)c2ccccc2Br)nn1S(=O)(=O)c1ccccc1 | inactive |
| COc1ccc(C2SCCN2S(=O)(=O)c2ccccc2)cc1OC (centres undefined) | inactive |
| COc1cc(C(F)(F)F)nc2c(Br)c(C(C)(C)C)nn12 | inactive |
| CC(C)CC(=O)N/C(N)=N/c1nc2ccccc2s1 | inactive |
| OCCn1c(-c2ccccc2)csc1=Nc1ccccc1 | inactive |
| CC(C)CNc1ncnc2c1cnn2Cc1ccc(Cl)cc1 | inactive |
| O=C(Oc1ccc(C(=S)N2CCOCC2)cc1)c1ccc(F)cc1 | inactive |
| CCc1ccc(N(CC(=O)Nc2sc3c(c2C(=O)OC)CCCC3)S(C)(=O)=O)cc1 | inactive |
| O=C(c1ccc(OC2CCN(C(=O)c3cccnc3)CC2)cc1)N1CCCCCC1 | inactive |
| Cc1c(C(=O)N2CCN(c3ccc(F)cc3)CC2)oc2c1C(=O)CCC2 | inactive |
| COc1ccc(Cc2nc(-c3ccccn3)no2)cc1OC | inactive |

| SMILES | activation (ratio percentage) |
| --- | --- |
| COc1ccc(NC(=O)c2cc(-c3ccc(C)o3)nc3ccccc23)cc1 | inactive |
| CCOc1ccc2nc(/N=C/c3nc(-c4ccccc4)oc3O)sc2c1 | inactive |
| Cc1ccc(S(=O)(=O)N(C)c2nc3ccccc3n3c(C(C)C)nnc23)cc1 | 27.8% (active) |
| CCOc1ccc(NC(=O)N2CC=C(n3c(=O)[nH]c4ccccc43)CC2)cc1 | inactive |
| COc1ccc(Nc2nnc(C)c3ccccc23)cc1 | inactive |
| CCN(c1cccc(C)c1)S(=O)(=O)c1ccc(-c2coc(C)n2)cc1 | inactive |
| Cc1ccnc(NC(=O)C(C)N2C(=O)c3ccccc3C2=O)c1 (centres undefined) | inactive |
| COc1cc(C)c(C)cc1S(=O)(=O)N1CCCc2ccccc21 | 12.4% (active) |
| O=C(Nc1cccc(Cl)c1)c1cncn1-c1ccc(F)cc1 | inactive |
| CCOC(=O)N1CCN(C(=O)COCc2cc(-c3ccc4c(c3)OCO4)on2)CC1 | inactive |
| Cc1nonc1C1CCCN1Cc1nc(-c2ccc(F)cc2F)oc1C (centres undefined) | inactive |
| Cc1ccc2c(c1)c1ncnc(N3CCc4ccccc4C3)c1n2C | inactive |
| Cc1nn(C(=O)c2ccoc2C)c(N)c1-c1ccccc1 | inactive |
| O=C(COC(=O)c1ccc(NS(=O)(=O)c2cccs2)cc1O)Nc1ccc(F)cc1 | inactive |
| Cc1ccc(-n2cnc3ncnc(-c4ccccc4)c32)cc1 | inactive |
| Cc1cccc(Cn2cnc3c(N)c(C)c(C)cc32)c1 | inactive |
| Cc1cccc(NC(=O)C(C)N2C(=O)C3C4CC(C(Br)C4Br)C3C2=O)c1 (centres undefined) | 11.6% (active) |
| Cc1ccc(OC(=O)c2cc3ccccc3o2)cc1 | inactive |
| Cc1ccc2c(C)c(C(=O)N(C)CCC3CCCCO3)oc2c1C (centres undefined) | inactive |
